{"source": "paper PMC4336329", "about": "(PLoS ONE, 2015)", "note": "In all, about 310,000 compounds went through this assay and about 14,000 (4.5%) showed an effect of 50% or more. Effects have a minus sign here. What follows is part of a selection rich in strong results, with near analogues and random picks from the rest.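 Also: peak tail current of the secondary pulse compared with the same well before compound.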"}
{"biological_target": "human ether-à-go-go-related gene (hERG) potassium channel (human, UniProt Q12809)", "sequence (Q12809 whole entry, looked up)": "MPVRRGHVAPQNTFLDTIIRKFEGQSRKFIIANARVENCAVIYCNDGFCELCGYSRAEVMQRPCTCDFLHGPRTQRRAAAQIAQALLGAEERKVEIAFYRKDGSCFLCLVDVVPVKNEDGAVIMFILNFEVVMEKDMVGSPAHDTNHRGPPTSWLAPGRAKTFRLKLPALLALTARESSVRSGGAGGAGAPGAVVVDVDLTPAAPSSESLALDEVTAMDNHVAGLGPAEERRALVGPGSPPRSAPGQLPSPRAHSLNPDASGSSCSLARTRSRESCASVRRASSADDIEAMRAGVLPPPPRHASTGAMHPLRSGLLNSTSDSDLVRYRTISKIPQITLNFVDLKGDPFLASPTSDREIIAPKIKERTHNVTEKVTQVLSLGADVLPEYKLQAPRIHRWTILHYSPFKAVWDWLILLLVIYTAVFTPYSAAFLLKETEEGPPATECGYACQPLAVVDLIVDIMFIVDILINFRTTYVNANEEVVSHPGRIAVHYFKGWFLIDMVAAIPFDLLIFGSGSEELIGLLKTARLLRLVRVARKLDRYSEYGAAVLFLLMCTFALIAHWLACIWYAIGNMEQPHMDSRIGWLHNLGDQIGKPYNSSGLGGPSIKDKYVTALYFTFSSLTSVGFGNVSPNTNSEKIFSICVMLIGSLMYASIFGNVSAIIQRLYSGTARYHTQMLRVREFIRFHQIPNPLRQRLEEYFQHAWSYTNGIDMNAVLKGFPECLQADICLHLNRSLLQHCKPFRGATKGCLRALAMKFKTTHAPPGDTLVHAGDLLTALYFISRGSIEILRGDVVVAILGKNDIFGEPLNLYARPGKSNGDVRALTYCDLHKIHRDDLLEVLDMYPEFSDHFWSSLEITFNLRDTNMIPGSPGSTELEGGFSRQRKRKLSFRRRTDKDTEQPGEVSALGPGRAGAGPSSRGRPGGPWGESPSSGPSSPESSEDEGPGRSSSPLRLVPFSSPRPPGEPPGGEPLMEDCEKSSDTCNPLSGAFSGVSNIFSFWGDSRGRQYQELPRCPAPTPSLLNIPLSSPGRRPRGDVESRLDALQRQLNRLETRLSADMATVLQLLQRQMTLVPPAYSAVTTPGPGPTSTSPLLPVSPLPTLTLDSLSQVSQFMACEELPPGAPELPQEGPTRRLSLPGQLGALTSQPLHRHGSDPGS", "experiment": "primary screen, population patch clamp on CHO cells stably expressing hERG; higher = less effect of the substance", "units": {"hERG current change (%, negative = inhibition) at 10uM": "%"}}
{"molecule": "O=C(NCC1CCCO1)c1cc(-c2ccc(Cl)cc2Cl)on1", "note": "(centres unmarked)", "hERG current change (%, negative = inhibition) at 10uM": -9.68}
{"molecule": "Cc1cc(C)cc(NC(=O)C(OC(=O)c2ccc(NC(=O)CC#N)cc2)c2ccccc2)c1", "note": "(centres unmarked)", "hERG current change (%, negative = inhibition) at 10uM": -6.68}
{"molecule": "C[N+]1(C)C2CCC1CC(OC(=O)c1ccco1)C2.[Br-]", "note": "(centres unmarked)", "hERG current change (%, negative = inhibition) at 10uM": 7.81}
{"molecule": "CCOC(=O)c1c(NC(=O)C2COc3ccccc3O2)sc2c1CC(C)(C)NC2(C)C", "note": "(centres unmarked)", "hERG current change (%, negative = inhibition) at 10uM": -12.1}
{"molecule": "CCCCC(=O)Nc1cccc(NC(=O)c2ccc3c(c2)OCO3)c1", "hERG current change (%, negative = inhibition) at 10uM": 6.43}
{"molecule": "COc1cccc(NC(=S)NC2CC3CCCC(C2)N3C2CCCC2)c1", "note": "(centres unmarked)", "hERG current change (%, negative = inhibition) at 10uM": -33.6}
{"molecule": "COc1nc2ccccc2nc1N1CCN(C)CC1", "hERG current change (%, negative = inhibition) at 10uM": -23.9}
{"molecule": "NS(=O)(=O)c1ccc(CCNC(=O)Nc2ccc(Cl)cc2)cc1", "hERG current change (%, negative = inhibition) at 10uM": -9.65}
{"molecule": "O=S1(=O)NC(=NCc2ccco2)c2ccccc21", "hERG current change (%, negative = inhibition) at 10uM": 2.66}
{"molecule": "Cc1ccc(-n2nc3c(=O)n(CCCC(=O)NCc4ccc(Cl)cc4)nc(C)c3c2C)cc1", "hERG current change (%, negative = inhibition) at 10uM": 4.82}
{"molecule": "Cc1ccc2c(C)c(C(=O)N(Cc3cccs3)C3CCS(=O)(=O)C3)oc2c1", "note": "(centres unmarked)", "hERG current change (%, negative = inhibition) at 10uM": -20.8}
{"molecule": "COc1ccc(NC(=O)CSc2nnc(-c3cccs3)n2N)c(OC)c1", "hERG current change (%, negative = inhibition) at 10uM": 0.565}
{"molecule": "CC(=O)O[C@H]1C(=O)[C@@]2(C)C([C@H](OC(=O)c3ccccc3)[C@]3(O)C[C@H](OC(=O)[C@H](O)[C@@H](NC(=O)Cc4ccccc4)c4ccccc4)C(C)=C1C3(C)C)[C@]1(OC(C)=O)CO[C@@H]1C[C@@H]2O", "note": "(some centres unmarked)", "hERG current change (%, negative = inhibition) at 10uM": 16.6}
{"molecule": "CCOC(=O)C1C(=O)NC(c2ccccc2)=NC1c1ccc(OC)cc1", "note": "(centres unmarked)", "hERG current change (%, negative = inhibition) at 10uM": -12.2}
{"molecule": "Cc1ccc(-c2ccc(=O)n(CC(=O)NCCN3C(C)CCCC3C)n2)cc1", "note": "(centres unmarked)", "hERG current change (%, negative = inhibition) at 10uM": 0.00388}
{"molecule": "COc1ccc(CCC(C)N2CCOCC2)cc1", "note": "(centres unmarked)", "hERG current change (%, negative = inhibition) at 10uM": 2.71}
{"molecule": "CN(CC(=O)Nc1ccc(S(=O)(=O)N2CCCC2)cc1)Cc1c(F)cccc1Cl", "hERG current change (%, negative = inhibition) at 10uM": -7.41}
{"molecule": "CC(C)c1ccc(-c2csc3ncnc(N4CCN(C)CC4)c23)cc1", "hERG current change (%, negative = inhibition) at 10uM": -21.6}
{"molecule": "O=C1CC(N2CCN(C3CC(=O)N(CCc4ccccc4)C3=O)CC2)C(=O)N1CCc1ccccc1", "note": "(centres unmarked)", "hERG current change (%, negative = inhibition) at 10uM": -6.78}
{"molecule": "CCOC(=O)C1CCN(C(=O)C2CCCN(S(=O)(=O)c3ccc(OCC)c(Cl)c3)C2)CC1", "note": "(centres unmarked)", "hERG current change (%, negative = inhibition) at 10uM": -40.8}
{"molecule": "CCn1cc(C(=O)NCCCOC)c(=O)c2cc(S(=O)(=O)N(C)C3CCCCC3)ccc21", "hERG current change (%, negative = inhibition) at 10uM": -23}
{"molecule": "COc1ccc(NC(C)C(=O)Nc2cc(C(F)(F)F)ccc2N2CCOCC2)c(OC)c1", "note": "(centres unmarked)", "hERG current change (%, negative = inhibition) at 10uM": -19.2}
{"molecule": "CSc1cccc(NC(=O)/C=C/c2ccccc2)c1", "hERG current change (%, negative = inhibition) at 10uM": -7.06}
{"molecule": "Cc1cc(C(=O)OCC(=O)N2CCN(C(=O)c3ccco3)CC2)c(C)n1-c1ccc(F)cc1", "hERG current change (%, negative = inhibition) at 10uM": -66.4}
{"molecule": "COc1ccccc1OCC(O)CN1CCN(CC(=O)Nc2c(C)cccc2C)CC1", "note": "(centres unmarked)", "hERG current change (%, negative = inhibition) at 10uM": -18.6}
{"molecule": "N#Cc1c(NC(=O)CCN2C(=O)c3ccccc3C2=O)oc(-c2ccccc2)c1-c1ccccc1", "hERG current change (%, negative = inhibition) at 10uM": -11.7}
{"molecule": "CCC(=O)NCCCc1nc(-c2ccccc2)no1", "hERG current change (%, negative = inhibition) at 10uM": 5.95}
{"molecule": "O=C(NC1CCCCC1)c1ccc(-c2cccc([N+](=O)[O-])c2)o1", "hERG current change (%, negative = inhibition) at 10uM": 12.4}
{"molecule": "CN(C)C1=NC[C@H](Cc2ccccc2)N1CCCC1CCCC1", "hERG current change (%, negative = inhibition) at 10uM": -71.2}
{"molecule": "COc1ccccc1CNC(=O)c1cc2c(s1)CS(=O)(=O)C2", "hERG current change (%, negative = inhibition) at 10uM": 10.3}
{"molecule": "Cc1ccc(Cn2c(=N)c(S(=O)(=O)c3ccc(Br)cc3)cc3c(=O)n4ccccc4nc32)cc1", "hERG current change (%, negative = inhibition) at 10uM": -6.27}
{"molecule": "Cc1ccc(OCc2ccccc2Br)c([N+](=O)[O-])n1", "hERG current change (%, negative = inhibition) at 10uM": 16.7}
{"molecule": "CCOc1ccc(CCNC(=O)CS(=O)Cc2nc(-c3ccccc3Cl)oc2C)cc1OCC", "note": "(centres unmarked)", "hERG current change (%, negative = inhibition) at 10uM": -10.7}
{"molecule": "Cc1ccc(NC(=O)Cn2nnc3ccccc32)cc1", "hERG current change (%, negative = inhibition) at 10uM": 12.1}
{"molecule": "CC1CCN(c2ccccc2NC(=O)c2cc([N+](=O)[O-])ccc2N2CCOCC2)CC1", "hERG current change (%, negative = inhibition) at 10uM": -2.63}
{"molecule": "COc1ccc([C@H]2CC(=O)C=C(c3cc(Cl)ccc3OC)C2)cc1", "hERG current change (%, negative = inhibition) at 10uM": 7.4}
{"molecule": "CCCn1c(SCC(=O)c2[nH]c(C)c(C(C)=O)c2C)n[nH]c1=O", "hERG current change (%, negative = inhibition) at 10uM": -1.57}
{"molecule": "Cc1ccccc1CN1CCNCC1.Cl", "hERG current change (%, negative = inhibition) at 10uM": 14}
{"molecule": "O=C(O)C(=O)O.OCc1ccccc1OCCCN1CCC(Cc2ccccc2)CC1", "hERG current change (%, negative = inhibition) at 10uM": -75}
{"molecule": "Cc1cc(C(=O)Nc2ccccc2C)c2ccccc2n1", "hERG current change (%, negative = inhibition) at 10uM": 14.1}
{"molecule": "CCOC(=O)C1CCN(C(=O)CSc2ccccc2)CC1", "hERG current change (%, negative = inhibition) at 10uM": -20.3}
{"molecule": "Cc1ccccc1-n1c(-c2ccc(Br)o2)n[nH]c1=S", "hERG current change (%, negative = inhibition) at 10uM": 13.5}
{"molecule": "CCOC(=O)c1[nH]c2ccc(OC)cc2c1NS(=O)(=O)c1ccc(Cl)s1", "hERG current change (%, negative = inhibition) at 10uM": 12.9}
{"molecule": "COc1ccc(C(CCN2CCCCC2)c2c(O)cc(OC)cc2OC)cc1", "note": "(centres unmarked)", "hERG current change (%, negative = inhibition) at 10uM": -75.2}
{"molecule": "Clc1ccccc1/C=C/C=N/Nc1nc(N2CCOCC2)nc(N2CCOCC2)n1", "hERG current change (%, negative = inhibition) at 10uM": -58.4}
{"molecule": "CCn1c(SCC#N)nc2c(c1=O)C1(CCCC1)Cc1ccccc1-2", "hERG current change (%, negative = inhibition) at 10uM": 2.38}
{"molecule": "O=C(CN1CCN(CC(=O)Nc2cccc(F)c2)CC1)NCC1(N2CCOCC2)CCCCC1", "hERG current change (%, negative = inhibition) at 10uM": -27}
{"molecule": "CSCc1ccc(C(=O)NC(C)c2ccc(-n3ccnc3)cc2)cc1", "note": "(centres unmarked)", "hERG current change (%, negative = inhibition) at 10uM": -56}
{"molecule": "CCCOc1ccc(-c2nc(N3CCN(CC)CC3)c3ccccc3n2)cc1", "hERG current change (%, negative = inhibition) at 10uM": -17.3}
{"molecule": "O=C(COC(=O)c1ccc(F)cc1F)NCCC1=CCCCC1", "hERG current change (%, negative = inhibition) at 10uM": 10.6}
{"molecule": "Cn1c(N)c(C(=O)COC(=O)CC2CC3CCC2C3)c(=O)n(C)c1=O", "note": "(centres unmarked)", "hERG current change (%, negative = inhibition) at 10uM": -64.4}
{"molecule": "COc1cc(C)ccc1OCCOCCOc1ccc(C)cc1[N+](=O)[O-]", "hERG current change (%, negative = inhibition) at 10uM": -36.1}
{"molecule": "Cc1cc(C)nc(SCc2cc(=O)c(OC(=O)c3cccc([N+](=O)[O-])c3)co2)n1", "hERG current change (%, negative = inhibition) at 10uM": -32.5}
{"molecule": "Cc1ccc(NC(=O)CSCC(=O)N2CCN(Cc3ccc4c(c3)OCO4)CC2)cc1", "hERG current change (%, negative = inhibition) at 10uM": -25.9}
{"molecule": "C=CCNC(=O)/C(=C/c1ccccc1OCC)NC(=O)c1ccccc1", "hERG current change (%, negative = inhibition) at 10uM": 2.63}
{"molecule": "CC12CCC(=O)N1C(C(=O)N1CCN(S(=O)(=O)c3ccc(F)c(F)c3)CC1)CS2", "note": "(centres unmarked)", "hERG current change (%, negative = inhibition) at 10uM": -53.7}
